The whole screen tested about 310,000 compounds, of which about 14,000 (4.5%) showed an effect of 50% or more. The effect is printed as a negative number. The sample as a whole holds a higher share of strong results than the screen did.
target: human ether-à-go-go-related gene (hERG) potassium channel (human, UniProt Q12809); assay: primary screen, population patch clamp on CHO cells stably expressing hERG; higher = less effect of the substance
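Further: peak tail current of the secondary pulse compared with the same well before compound.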

Sequence of human ether-à-go-go-related gene (hERG) potassium channel (Q12809 whole entry, looked up): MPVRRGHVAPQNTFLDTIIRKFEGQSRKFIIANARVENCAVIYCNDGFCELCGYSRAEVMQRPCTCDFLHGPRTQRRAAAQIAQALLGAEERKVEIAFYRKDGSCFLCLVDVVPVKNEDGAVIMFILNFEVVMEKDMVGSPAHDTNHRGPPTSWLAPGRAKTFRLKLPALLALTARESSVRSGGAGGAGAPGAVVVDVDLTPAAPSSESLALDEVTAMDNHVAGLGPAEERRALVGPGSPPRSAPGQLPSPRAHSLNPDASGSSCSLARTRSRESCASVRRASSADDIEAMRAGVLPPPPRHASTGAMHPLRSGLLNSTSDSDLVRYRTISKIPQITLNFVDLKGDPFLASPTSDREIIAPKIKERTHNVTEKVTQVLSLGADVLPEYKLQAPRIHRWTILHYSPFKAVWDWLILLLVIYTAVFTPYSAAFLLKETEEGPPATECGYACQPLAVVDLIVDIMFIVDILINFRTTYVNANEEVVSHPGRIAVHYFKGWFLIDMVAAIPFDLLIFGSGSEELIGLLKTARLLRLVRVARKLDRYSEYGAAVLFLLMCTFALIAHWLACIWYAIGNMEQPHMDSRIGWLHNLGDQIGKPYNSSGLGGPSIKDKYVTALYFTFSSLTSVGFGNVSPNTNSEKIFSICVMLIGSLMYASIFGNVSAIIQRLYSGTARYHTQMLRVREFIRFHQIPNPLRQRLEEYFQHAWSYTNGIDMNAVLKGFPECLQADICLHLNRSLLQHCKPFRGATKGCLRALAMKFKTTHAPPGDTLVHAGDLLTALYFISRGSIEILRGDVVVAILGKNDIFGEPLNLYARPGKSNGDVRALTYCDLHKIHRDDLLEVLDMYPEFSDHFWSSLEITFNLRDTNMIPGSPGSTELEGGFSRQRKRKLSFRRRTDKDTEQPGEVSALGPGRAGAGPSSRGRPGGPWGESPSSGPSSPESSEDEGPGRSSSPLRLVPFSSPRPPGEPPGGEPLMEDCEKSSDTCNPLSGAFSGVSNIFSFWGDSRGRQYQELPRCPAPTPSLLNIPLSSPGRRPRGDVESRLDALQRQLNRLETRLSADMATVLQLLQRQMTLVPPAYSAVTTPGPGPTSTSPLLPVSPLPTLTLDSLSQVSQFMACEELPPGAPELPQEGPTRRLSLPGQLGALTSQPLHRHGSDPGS

Compared with `CCOc1ccc(-c2cc(C(=O)NN3CCN(C)CC3)c3cc(Cl)ccc3n2)cc1`, `CCc1ccc2oc(C(=O)N3CCN(c4ccc(OC)cc4)CC3)cc(=O)c2c1` is lower in “hERG current change (%, negative = inhibition) at 10uM” value: 22.5% for the first, -36.7% for the second.

Going from `CC(C(=O)NCc1ccc2c(c1)OCO2)N1c2cccc3cccc(c23)S1(=O)=O` (centres unmarked) to `Cc1ccc2c(c1)N(Cc1ccc3c(c1)OCO3)C(=O)C(C)O2` (centres unmarked), the “hERG current change (%, negative = inhibition) at 10uM” value rises from -22.7% to -13.5%.

First: O=C(CN1C(=O)S/C(=C\C=C\c2ccccc2)C1=O)N1CCCCC1
Second: O=C(CN1C(=O)C2C3C=CC(C3)C2C1=O)N1CC=C(c2ccccc2)CC1 (centres unmarked)
The “hERG current change (%, negative = inhibition) at 10uM” value of the first is higher: 10.8% for the first, -10.1% for the second.

First: Cc1cc(=O)oc2cc(OCCSCCN3CCCCC3)ccc12
Second: O=C(CCN1CCCCC1)c1ccc2c(c1)OCO2
The “hERG current change (%, negative = inhibition) at 10uM” value of the first is lower: -16.5% for the first, -0.169% for the second.

Going from `CNC(=S)N1CCn2cccc2C1c1cccnc1` (centres unmarked) to `O=C(NCc1cccnc1)c1sc2ccccc2c1Cl`, the “hERG current change (%, negative = inhibition) at 10uM” value falls from 6.45% to -28.9%.

First: COc1ccc(/C(N)=N/OC(=O)CCCc2ccccc2)cc1
Second: COc1ccc(C(=O)NC2CC2)cc1OC1CCN(Cc2ccccc2)CC1
The “hERG current change (%, negative = inhibition) at 10uM” value of the first is higher: -11.3% for the first, -81.6% for the second.

Compared with `FC(F)(F)Oc1ccc(NC2=NCCCS2)cc1`, `O=C(COC(=O)/C=C/c1cccc(C(F)(F)F)c1)NCc1ccco1` is higher in “hERG current change (%, negative = inhibition) at 10uM” value: -24.4% for the first, 13.5% for the second.

Going from `COC(=O)c1c(NC(=O)C2CCCO2)sc2c1CCC2` (centres unmarked) to `COc1cc(C(=O)NC2CCCCC2)ccc1OC1CCN(C(C)=O)CC1`, the “hERG current change (%, negative = inhibition) at 10uM” value rises from -3.4% to 7.63%.

Compared with `CC(C)CN(CC(C)C)C(=O)c1cc2c(=O)n3ccccc3nc2s1`, `CCCn1c(=O)c(C(=O)NCc2ccccn2)c(O)c2ccccc21` is lower in “hERG current change (%, negative = inhibition) at 10uM” value: 7.12% for the first, -11.1% for the second.

Compared with `O=C(O)C1CC1(c1ccccc1)c1ccccc1` (centres unmarked), `Cc1nc(NNC(=O)c2ccccc2)cc(-c2ccccc2)n1` is lower in “hERG current change (%, negative = inhibition) at 10uM” value: 17.7% for the first, 3.7% for the second.

Going from `N#CC(C#N)=Cc1ccc(N2CCOCC2)cc1` to `C(=NCCCN1CCOCC1)c1ccc2c(c1)OCO2`, the “hERG current change (%, negative = inhibition) at 10uM” value rises from -10.7% to 15.7%.

Going from `CCCn1c(=O)c(C(=O)NCc2ccncc2)c(O)c2ccccc21` to `CCCn1c(=O)c(C(=O)NCc2ccccc2)c(O)c2ccccc21`, the “hERG current change (%, negative = inhibition) at 10uM” value rises from -63% to 7.64%.

Compared with `O=C(NCc1cccnc1)c1sc2cc(Cl)ccc2c1Cl`, `Cc1ccc2c(Cl)c(C(=O)NCc3cccnc3)sc2c1` is higher in “hERG current change (%, negative = inhibition) at 10uM” value: -55.4% for the first, -46.4% for the second.

First: Cc1cc(NC(=O)CSc2nc3ccsc3c(=O)n2NC(=O)c2ccccc2)no1
Second: Cc1nc(NNC(=O)c2ccc([N+](=O)[O-])cc2)cc(-c2ccccc2)n1
The “hERG current change (%, negative = inhibition) at 10uM” value of the first is higher: -1.69% for the first, -50.8% for the second.

Going from `Cc1ccc(C(=O)N(C)CC(=O)Nc2cccc(F)c2)cc1S(=O)(=O)N1CCCCC1` to `COc1ccc(C(=O)NC2CCN(CC(=O)Nc3c(C)cccc3C)CC2)cc1OC`, the “hERG current change (%, negative = inhibition) at 10uM” value rises from -10.5% to 18.7%.

Compared with `COc1ccc(C(=O)NC2CCC(O)CC2)cc1S(=O)(=O)NCc1ccc(Cl)cc1` (centres unmarked), `COc1ccc(C(=O)NC2CC2)cc1OC1CCN(Cc2ccc(Cl)cc2)CC1` is lower in “hERG current change (%, negative = inhibition) at 10uM” value: -6.07% for the first, -78.8% for the second.

Going from `COc1cc2[nH]c(=O)n(Cc3ccc(C(=O)NC4CCN(Cc5ccccc5)CC4)cc3)c(=O)c2cc1OC` to `COc1cc(C(=O)NC2CCN(Cc3nnnn3Cc3ccc(F)cc3)CC2)cc(OC)c1OC`, the “hERG current change (%, negative = inhibition) at 10uM” value falls from 17.6% to -0.888%.

Going from `COc1ccc(C(=O)NC2CC2)cc1OC1CCN(Cc2ccc(SC)cc2)CC1` to `COc1ccc(C(=O)NC2CC2)cc1OC1CCN(Cc2ccc(F)cc2)CC1`, the “hERG current change (%, negative = inhibition) at 10uM” value rises from -88.7% to -81.8%.

First: COc1ccc(C(=O)NC2CC2)cc1OC1CCN(Cc2cnn(C)c2)CC1
Second: COc1ccc(C(=O)NC2CC2)cc1OC1CCN(Cc2ccc(F)c(F)c2)CC1
The “hERG current change (%, negative = inhibition) at 10uM” value of the first is higher: -32.7% for the first, -75.2% for the second.

Going from `COc1ccc(C(=O)NCCc2cccc(Cl)c2)cc1OC1CCN(C(C)=O)CC1` to `C/C=C(\C)CN1CCC(Oc2cc(C(=O)NC3CC3)ccc2OC)CC1`, the “hERG current change (%, negative = inhibition) at 10uM” value falls from -16.1% to -64.5%.

First: C/C(=N\Nc1ccc(S(N)(=O)=O)cc1[N+](=O)[O-])c1cccs1
Second: COc1ccc(N2CC(C(=O)Nc3ccc([N+](=O)[O-])cc3Br)CC2=O)cc1 (centres unmarked)
The “hERG current change (%, negative = inhibition) at 10uM” value of the first is higher: 25.7% for the first, -69% for the second.

First: C[C@]12CC[C@H]3[C@@H](CC[C@]4(O)C[C@@H](O)CC[C@]34C=O)[C@@]1(O)CC[C@@H]2C1=CC(=O)OC1
Second: O=C(C1CCCN(Cc2ccc3c(c2)OCO3)C1)N1CCCC1.O=C(O)C(=O)O (centres unmarked)
The “hERG current change (%, negative = inhibition) at 10uM” value of the first is higher: 14% for the first, 9.26% for the second.

Compared with `O=C(CC12CC3CC(CC(C3)C1)C2)N1CCOCC1`, `CC(O)c1ccc2c(c1)OCCOCCN(C)CCOCCO2` (centres unmarked) is lower in “hERG current change (%, negative = inhibition) at 10uM” value: -1.47% for the first, -1.64% for the second.

Compared with `COc1ccccc1CC(NC(C)=O)C(=O)NC1CCN(C(=O)Nc2ccc(F)cc2)CC1` (centres unmarked), `COc1cc(OC)cc(C(=O)NC2CCN(Cc3nnnn3Cc3ccc(F)cc3)CC2)c1` is lower in “hERG current change (%, negative = inhibition) at 10uM” value: -1.82% for the first, -3.98% for the second.

First: CN(C)S(=O)(=O)c1cccc(C(=O)NC2CCSc3ccccc32)c1 (centres unmarked)
Second: CN(C)S(=O)(=O)N(CC(=O)NCc1ccccc1)c1ccccc1
The “hERG current change (%, negative = inhibition) at 10uM” value of the first is lower: -5.74% for the first, 1.87% for the second.

Going from `CCOc1cccc(=O)c2c(C)n(Cc3ccco3)c(C)c12` to `Cc1cccc(/C=C2\CS/C(=C\c3cccc(C)c3)C2=O)c1`, the “hERG current change (%, negative = inhibition) at 10uM” value rises from -11.5% to 0.505%.

First: Cc1nc(NS(=O)(=O)c2ccccc2)sc1C(=O)N/N=C/c1ccccc1
Second: CN(C)/C=N/c1c(C(=O)NCc2ccccc2)nnn1Cc1ccccc1
The “hERG current change (%, negative = inhibition) at 10uM” value of the first is higher: -2% for the first, -12.2% for the second.

Compared with `CCn1c2ccccc2c2cc(/C=N/n3cnnc3)ccc21`, `O=C(Cn1cncn1)N/N=C/c1cccc2ccccc12` is higher in “hERG current change (%, negative = inhibition) at 10uM” value: -13.4% for the first, -4.06% for the second.

Compared with `COc1ccc(N2CC(C(=O)N/N=C/c3ccc(C)cc3)CC2=O)cc1` (centres unmarked), `COc1ccc(N2CC(C(=O)N/N=C/c3ccc([N+](=O)[O-])cc3)CC2=O)cc1` (centres unmarked) is lower in “hERG current change (%, negative = inhibition) at 10uM” value: -18.8% for the first, -59.5% for the second.

Compared with `COc1ccc(OC)c(NC(=O)C2CC(=O)N(c3ccc(Br)cc3)C2)c1` (centres unmarked), `COc1ccc(N2CC(C(=O)Nc3ccc(F)cc3F)CC2=O)cc1` (centres unmarked) is higher in “hERG current change (%, negative = inhibition) at 10uM” value: -33.6% for the first, -0.618% for the second.

Compared with `COc1ccc(N2CC(C(=O)N/N=C/c3cc([N+](=O)[O-])ccc3O)CC2=O)cc1` (centres unmarked), `O=C(CN1CCN(c2ccccc2O)CC1)Nc1ccc([N+](=O)[O-])cc1Br` is higher in “hERG current change (%, negative = inhibition) at 10uM” value: -8.45% for the first, -6.3% for the second.

Going from `Cc1ccc(OCC(=O)Nc2ccccc2F)cc1C` to `Cc1cccc2c(CC(=O)Nc3ccccc3)noc12`, the “hERG current change (%, negative = inhibition) at 10uM” value falls from 23.6% to -0.38%.

First: Cc1nc(NNC(=O)c2ccc(Cl)cc2Cl)cc(-c2ccccc2)n1
Second: O=C(NCCc1cccc(F)c1)C1CCCN(c2nc3ccccc3s2)C1 (centres unmarked)
The “hERG current change (%, negative = inhibition) at 10uM” value of the first is lower: 6.97% for the first, 7.76% for the second.

First: CC1OC(OCC2OC(Oc3c(-c4ccc(O)cc4)oc4cc(O)cc(O)c4c3=O)C(O)C(O)C2O)C(O)C(O)C1O (centres unmarked)
Second: COc1ccccc1N1CCN(C(=O)c2cc(=O)c3ccc(C)cc3o2)CC1
The “hERG current change (%, negative = inhibition) at 10uM” value of the first is higher: 13.7% for the first, -20.7% for the second.

Compared with `CCc1ccc2oc(C(=O)N3CCN(C)CC3)cc(=O)c2c1`, `CCc1ccc2oc(C(=O)N3CCN(c4ccccc4OC)CC3)cc(=O)c2c1` is lower in “hERG current change (%, negative = inhibition) at 10uM” value: -32.4% for the first, -68.7% for the second.

Compared with `COc1ccccc1N1CCN(C(=O)c2cc(=O)c3cc(C)cc(C)c3o2)CC1`, `COc1ccccc1N1CCN(C(=O)c2cc(=O)c3cc(C)ccc3o2)CC1` is lower in “hERG current change (%, negative = inhibition) at 10uM” value: -27.3% for the first, -50.7% for the second.

Compared with `O=C(Nc1nnc(S(=O)(=O)N2CCOCC2)s1)c1ccccc1Br`, `O=C(CN1CCOCC1)Nc1ccc([N+](=O)[O-])cc1Br` is lower in “hERG current change (%, negative = inhibition) at 10uM” value: 4.05% for the first, -43.7% for the second.

Compared with `COCCn1c(C)cc(C(=O)COC(=O)c2ccc(-n3nc(C)cc3C)cc2)c1C`, `CCOC(=O)c1c(NC(=O)c2cccnc2)sc(C(C)=O)c1C` is lower in “hERG current change (%, negative = inhibition) at 10uM” value: 2.16% for the first, -5.09% for the second.

Compared with `CCOC(Cn1cc(C)c(=O)[nH]c1=O)OCC`, `Cc1c(NC(=S)NC(NC(=O)C(C)C)C(Cl)(Cl)Cl)c(=O)n(-c2ccccc2)n1C` (centres unmarked) is higher in “hERG current change (%, negative = inhibition) at 10uM” value: -2.39% for the first, -1.45% for the second.

First: N#CCc1cc2ccc3cccc4ccc(c1)c2c34
Second: CSc1nc2c(ccc3ccccc32)o1
The “hERG current change (%, negative = inhibition) at 10uM” value of the first is higher: 16.2% for the first, 12.9% for the second.

Compared with `CCS(=O)(=O)Nc1cccc(C2=NN(S(=O)(=O)c3ccc(C)cc3)C(c3ccco3)C2)c1` (centres unmarked), `CC(=O)N1CCN(CC(=O)Nc2ccc([N+](=O)[O-])cc2Br)CC1` is lower in “hERG current change (%, negative = inhibition) at 10uM” value: 12.9% for the first, -75.3% for the second.

Compared with `Cc1c(C)c2cc(Cl)c(O)c(CN3CCCC(C)C3)c2oc1=O` (centres unmarked), `CC(C)CCC(CCN1CCCC1)c1ccc2c(c1)OCO2.O=C(O)C(=O)O` (centres unmarked) is lower in “hERG current change (%, negative = inhibition) at 10uM” value: 8.5% for the first, -78.1% for the second.

First: CC(C)CCC(CCN1CCOCC1)c1ccc2c(c1)OCO2.Cl (centres unmarked)
Second: CN1CCN(CC(=O)Nc2ccc([N+](=O)[O-])cc2Br)CC1
The “hERG current change (%, negative = inhibition) at 10uM” value of the first is lower: -72.9% for the first, -70.9% for the second.

Going from `NC(=O)COC(=O)c1ccccc1SCC(=O)NC1CCCCCCC1` to `O=C(CN1CCCCCC1)Nc1ccc([N+](=O)[O-])cc1Br`, the “hERG current change (%, negative = inhibition) at 10uM” value falls from 12% to 6.13%.

With `CC(=O)N1CCN(CC(=O)Nc2cc([N+](=O)[O-])ccc2Cl)CC1` the “hERG current change (%, negative = inhibition) at 10uM” value was 15.5%.

Reference: PMC4336329 (PLoS ONE, 2015)
